This is part of a sample that, as a whole, favours compounds with a hit. Of some 79,000 tested, about 15% had one in any assay. Unmarked numbers belong to inactive results. No stated cut-off is given here; in the data, active means growth inhibition above about 70%; inactive means the rest.

A short description of one experiment: NCI Yeast Anticancer Drug Screen. Data for the rad50 strain (AID 155).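 Further: 0% = growth of vehicle-only cultures of the same strain.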 Particulars: S. cerevisiae rad50 strain growth inhibition; at 50.0 µM; hits give high values. The procedure, abridged: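 Inhibition values express reduced yeast growth in compound-treated cultures relative to vehicle-treated controls.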
Turning to `CN1CCN(c2c3c(nc4ccccc24)CCCC3)CC1`, the growth inhibition is -6.45%.

Turning to `CNC(=O)Nc1ccnc(=O)[nH]1`, the growth inhibition was -10.6%.

Turning to `O=c1ccc(=O)n(-c2ccc(Cl)cc2)[nH]1`, the growth inhibition is -8.1%.

For the molecule `O=C(c1cccnc1)c1cc(-c2ccccn2)c(=O)n2ccccc12`, the growth inhibition was 0.7%.

For `CCOC(=O)CC1(C)c2nc(NC(C)=O)sc2Cc2sc(NC(C)=O)nc21`, the growth inhibition was -2.2%.

On to `O=C1CCCCC1COCC1CCCCC1=O` (stereo not given), for which the growth inhibition was -4.8%.

Consider `COc1cc(C2C3=C(COC3=O)OC(C)(C)Oc3cc4c(cc32)OCO4)cc(OC)c1O` (stereo not given), for which the growth inhibition is 55.7%.

`[Co].[O-]c1cccnc1C=Nc1ccccc1.[OH3+]`: the growth inhibition is 24.8%.

As to `COCC/C=C/CCl`, the growth inhibition is -8.75%.

Consider `Cc1cc(C(N)=O)c(C(N)=O)c(Cl)n1`, for which the growth inhibition was 2.35%.

In the case of `O=C1CCSSCCC(=O)Nc2ccccc2N1`, the growth inhibition was -36.4%.

On to `Cc1c(N=Nc2cccc(Cl)c2Cl)c(-c2ccccc2)nn1C(=S)S`, for which the growth inhibition was 53.8%.

`CCC(C(O)c1ccccc1)[N+](=O)[O-]` (stereo not given): the growth inhibition is 54.8%.

Turning to `CCCCN(CCCC)S(=O)(=O)N1CCOCC1`, the growth inhibition was -12.3%.

`N#Cc1nc(CCC(C(=O)O)N2C(=O)c3ccccc3C2=O)oc1N` (stereo not given): the growth inhibition was 3.55%.

Take `CS(=O)(=O)OCCC(O)COS(C)(=O)=O` (stereo not given): the growth inhibition is -7.55%.

Consider `CCOC(=O)/C(C#N)=C/NCC1CC1`, for which the growth inhibition is -21.8%.

For `CCC[n+]1cccc(C#N)c1`, the growth inhibition is 6.15%.

As to `COC1=C(NCC(C)C)C(=O)C(OC)=C(NCC(C)C)C1=O`, the growth inhibition is -3.05%.

On to `N#Cc1c(-c2ccccc2)nc(-c2ccccc2)sc1=S`, for which the growth inhibition is 12.1%.

For `C=C(Cl)C(=C)CCC(Cl)C(C)(C)Cl` (stereo not given), the growth inhibition was 12.6%.

In the case of `CCOC(C)Oc1ccccc1` (stereo not given), the growth inhibition is 35.5%.

With `CCOC(=O)C(Br)CN1C(=O)c2ccccc2C1=O` (stereo not given), the growth inhibition was 5.5%.

Consider `COc1ccc2c(c1)C(C)(C(N)=O)CCC2` (stereo not given), for which the growth inhibition was 3.25%.

In the case of `C/C(CC(O)(C(F)(F)F)C(F)(F)F)=N\NC(N)=O`, the growth inhibition was -38.5%.

As to `COc1nc(N=P(c2ccccc2)(c2ccccc2)c2ccccc2)cc(=O)[nH]1`, the growth inhibition is 4.3%.

In the case of `COC1(OC)C(Cl)=C(Cl)C2C1C1(Cl)C(Cl)=C(Cl)C2(Cl)C1(OC)OC` (stereo not given), the growth inhibition was 39.9%.

Turning to `CCCC(O)C(C)N` (stereo not given), the growth inhibition is 4.3%.

On to `CC(=O)O[C@H]1CC(C)(C)C(=C=C/C(C)=C/C=C/C=C/C=C(C)/C=C2C=C(/C=C/[C@@]34O[C@]3(C)C[C@@H](O)CC4(C)C)C(=O)O/2)[C@](C)(O)C1`, for which the growth inhibition was 9.55%.

As to `CC(=O)CC(=O)OC1CCCC(C)C1` (stereo not given), the growth inhibition was -9.55%.

For `O=C(NC/C=C/Br)Oc1cccc2ccccc12`, the growth inhibition is -0.05%.

For the molecule `COC(=O)C1(CC(=O)c2ccc(Cl)cc2)NC(=S)NC(=O)C1C#N` (stereo not given), the growth inhibition is 13.6%.

Consider `CCCCOC(=O)c1ccc(OC(=O)Nc2ccccc2)cc1`, for which the growth inhibition was 11.2%.

Take `O=C1NCCN(CCc2ccccc2)C1c1ccccc1` (stereo not given): the growth inhibition was -9.6%.

Take `COc1cc(C=O)ccc1OC(=O)Nc1cccc(C(C)=O)c1`: the growth inhibition is 4.7%.

Take `Clc1ccc(CN2COc3c(ccc4ccccc34)C2)cc1Cl`: the growth inhibition is 1.65%.

In the case of `Cc1c2ccccc2c(C)n2c1nc1cc3ccccc3cc12`, the growth inhibition was 9.8%.

As for `COc1ccc(OC)c(NC(=O)c2ccc(Cl)c(Cl)c2)c1`, the growth inhibition was -0.5%.

With `CC1SCC(=O)N1c1nncs1` (stereo not given), the growth inhibition is -3.05%.

Turning to `CC(SSc1ccc(C(C)(C)C)cc1)c1ccccc1` (stereo not given), the growth inhibition was 9.25%.

A short description of the next experiment: NCI Yeast Anticancer Drug Screen. Data for the mec2-1 strain (AID 157). Particulars: S. cerevisiae mec2-1 strain, at 50.0 µM, hits give high values. The procedure, abridged: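 Using mec2-1 yeast: add compound, measure growth, express inhibition versus vehicle-treated cultures.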
Consider `CN1CCN(c2c3c(nc4ccccc24)CCCC3)CC1`, for which the growth inhibition was 2%.

As for `CNC(=O)Nc1ccnc(=O)[nH]1`, the growth inhibition was -1.85%.

Turning to `O=c1ccc(=O)n(-c2ccc(Cl)cc2)[nH]1`, the growth inhibition is -21.8%.

As for `O=C(c1cccnc1)c1cc(-c2ccccn2)c(=O)n2ccccc12`, the growth inhibition was 1.95%.

For `CCOC(=O)CC1(C)c2nc(NC(C)=O)sc2Cc2sc(NC(C)=O)nc21`, the growth inhibition is -8.9%.

Regarding `O=C1CCCCC1COCC1CCCCC1=O` (stereo not given), the growth inhibition is 2.65%.

Take `COc1cc(C2C3=C(COC3=O)OC(C)(C)Oc3cc4c(cc32)OCO4)cc(OC)c1O` (stereo not given): the growth inhibition was -3.6%.

On to `[Co].[O-]c1cccnc1C=Nc1ccccc1.[OH3+]`, for which the growth inhibition was 31.6%.

In the case of `COCC/C=C/CCl`, the growth inhibition is -22.6%.

Take `Cc1cc(C(N)=O)c(C(N)=O)c(Cl)n1`: the growth inhibition was -7.35%.

With `O=C1CCSSCCC(=O)Nc2ccccc2N1`, the growth inhibition was -42.5%.

`Cc1c(N=Nc2cccc(Cl)c2Cl)c(-c2ccccc2)nn1C(=S)S`: the growth inhibition was 42.6%.

Regarding `CCC(C(O)c1ccccc1)[N+](=O)[O-]` (stereo not given), the growth inhibition was 31.3%.

As for `CCCCN(CCCC)S(=O)(=O)N1CCOCC1`, the growth inhibition is -10.1%.

Consider `N#Cc1nc(CCC(C(=O)O)N2C(=O)c3ccccc3C2=O)oc1N` (stereo not given), for which the growth inhibition is 15.2%.

On to `CS(=O)(=O)OCCC(O)COS(C)(=O)=O` (stereo not given), for which the growth inhibition is -7.25%.

On to `CCOC(=O)/C(C#N)=C/NCC1CC1`, for which the growth inhibition is -33.5%.

With `CCC[n+]1cccc(C#N)c1`, the growth inhibition is 5.4%.

With `COC1=C(NCC(C)C)C(=O)C(OC)=C(NCC(C)C)C1=O`, the growth inhibition was 8.75%.

Take `N#Cc1c(-c2ccccc2)nc(-c2ccccc2)sc1=S`: the growth inhibition was -0.7%.

`C=C(Cl)C(=C)CCC(Cl)C(C)(C)Cl` (stereo not given): the growth inhibition was 9.4%.

`CCOC(C)Oc1ccccc1` (stereo not given): the growth inhibition is -8.6%.

Turning to `CCOC(=O)C(Br)CN1C(=O)c2ccccc2C1=O` (stereo not given), the growth inhibition was -7.1%.

Regarding `COc1ccc2c(c1)C(C)(C(N)=O)CCC2` (stereo not given), the growth inhibition was 4.8%.

In the case of `C/C(CC(O)(C(F)(F)F)C(F)(F)F)=N\NC(N)=O`, the growth inhibition was -44.5%.

In the case of `COc1nc(N=P(c2ccccc2)(c2ccccc2)c2ccccc2)cc(=O)[nH]1`, the growth inhibition is 1.6%.

Consider `COC1(OC)C(Cl)=C(Cl)C2C1C1(Cl)C(Cl)=C(Cl)C2(Cl)C1(OC)OC` (stereo not given), for which the growth inhibition was 10.1%.

In the case of `CCCC(O)C(C)N` (stereo not given), the growth inhibition was -3.1%.

Take `CC(=O)O[C@H]1CC(C)(C)C(=C=C/C(C)=C/C=C/C=C/C=C(C)/C=C2C=C(/C=C/[C@@]34O[C@]3(C)C[C@@H](O)CC4(C)C)C(=O)O/2)[C@](C)(O)C1`: the growth inhibition is 32.5%.

Regarding `CC(=O)CC(=O)OC1CCCC(C)C1` (stereo not given), the growth inhibition was 1%.

For the molecule `O=C(NC/C=C/Br)Oc1cccc2ccccc12`, the growth inhibition is 18.6%.

Take `COC(=O)C1(CC(=O)c2ccc(Cl)cc2)NC(=S)NC(=O)C1C#N` (stereo not given): the growth inhibition is 12.6%.

Take `CCCCOC(=O)c1ccc(OC(=O)Nc2ccccc2)cc1`: the growth inhibition was 6%.

On to `O=C1NCCN(CCc2ccccc2)C1c1ccccc1` (stereo not given), for which the growth inhibition was 0.95%.

As to `COc1cc(C=O)ccc1OC(=O)Nc1cccc(C(C)=O)c1`, the growth inhibition is 23.6%.

As to `Clc1ccc(CN2COc3c(ccc4ccccc34)C2)cc1Cl`, the growth inhibition is 15.2%.

Turning to `Cc1c2ccccc2c(C)n2c1nc1cc3ccccc3cc12`, the growth inhibition is 11.9%.

For `COc1ccc(OC)c(NC(=O)c2ccc(Cl)c(Cl)c2)c1`, the growth inhibition is 14.3%.

As to `CC1SCC(=O)N1c1nncs1` (stereo not given), the growth inhibition is -0.75%.

`CC(SSc1ccc(C(C)(C)C)cc1)c1ccccc1` (stereo not given): the growth inhibition was -14.2%.

The record behind these values is PubChem BioAssay (NCI).
